SMILES strings stand for the structures. Inconclusive results are not listed. A number with no mark means an inactive call. Activity calls are given as the source filed them. Unless noted, the call rests on the fitted dose curve.

The nature of assay [1]: Primary qHTS for Huh7 cytotoxicity: counterscreen for inhibitors of MERS-S pseudotyped particle cell entry (AID 1479147). On activity change, negative = cytotoxicity: on the % scale 0 is the no-effect control and ±100 the full control effect.
The nature of assay [2]: Primary qHTS for inhibitors of MERS-S pseudo-typed particle cell entry (AID 1479149). Further: nearly all actives have a fitted effect of over 60% in size. Further: potency means the concentration at half of the fitted maximal effect. In general terms: qHTS replaces the single test concentration by a dilution series.
Assay [3] can be described thus: Primary qHTS for Vero E6 cytotoxicity: counterscreen for inhibitors of SARS-S pseudo-typed particle cell entry (AID 1479150). On activity change, negative = cytotoxicity: on the % scale 0 is the no-effect control and ±100 the full control effect.
Assay [4] is described as follows: Confirmatory qHTS for VERO E6 Cytotoxicity Assay: Counterscreen for SARS-CoV-2 CPE Assay (AID 1508605). Further: series mostly up to about 20 µM; on the % scale 0 is the no-effect control and ±100 the full control effect; nearly all actives have a fitted effect of over 60% in size.
Assay [5] deals with Calcium and integrin-binding protein 1 (Homo sapiens) (UniProt Q99828). In words: Confirmatory qHTS for Identification of Calcium Integrin Binding Protein 1 (CIB1) Competitor (AID 1508617; active means well fitted inhibition curve with a large enough effect; further: potency means the concentration at half of the fitted maximal effect; nearly all actives have a fitted effect of over 65% in size). In outline:
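Compounds at up to 114 uM final met 1 uM GST-tagged CIB1 for 15 min at room temperature (HEPES pH 7.4, 5 mM CaCl2). FITC-labelled alphaIIb peptide, 100 nM, added; polarization read after 15 min more.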

Assay [6] is described as follows: Primary qHTS for inhibitors of La Crosse Virus (LACV) - induced cell death in SH-SY5Y cells (AID 1508616; active means well fitted inhibition curve with a large enough effect;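 further: top concentration of the series differs between compounds; 0% = infected DMSO wells and 100% = uninfected DMSO wells; higher means more rescue of cells from virus-induced death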). In outline: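 Screening measures cell viability in LACV-infected SH-SY5Y cultures. Compound was added before virus (0.01 MOI), and ATP was detected by luminescence 6 days later.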

Calcium and integrin-binding protein 1 (Homo sapiens), sequence (Q99828 whole entry, looked up): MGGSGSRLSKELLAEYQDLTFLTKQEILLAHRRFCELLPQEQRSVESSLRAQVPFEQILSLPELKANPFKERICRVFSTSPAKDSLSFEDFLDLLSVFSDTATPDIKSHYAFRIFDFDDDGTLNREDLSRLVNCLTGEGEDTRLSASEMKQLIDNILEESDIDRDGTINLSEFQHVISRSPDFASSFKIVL

Regarding `COC(=O)C1=C(C)NC(C)=C(C(=O)OCC(C)=O)C1c1ccccc1[N+](=O)[O-]` (stereo unspecified), the Potency result in assay [1], in assay [2] and in assay [3] was “inactive” throughout.

As for `NCCCC[C@H](N[C@@H](CCc1ccccc1)C(=O)O)C(=O)N1CCC[C@H]1C(=O)O`, the Potency result in assay [1], in assay [2] and in assay [3] was “inactive” in each case.

For `C[C@@H]1O[C@@H]1P(=O)(O)O`, the Potency result in assay [1], in assay [2] and in assay [3] was “inactive” each time.

Take `CC(C)(C)NCC(O)c1cc(O)cc(O)c1` (stereo unspecified): the Potency result in assay [1], in assay [2] and in assay [3] was “inactive” throughout.

In the case of `CC(C)[C@H](N)C(=O)OCCOCn1cnc2c(=O)[nH]c(N)nc21`, the Potency entry in assay [1], in assay [2] and in assay [3] was “inactive” throughout.

Take `CCn1cc(C(=O)O)c(=O)c2cnc(N3CCNCC3)nc21`: the Potency entry in assay [1], in assay [2] and in assay [3] was “inactive” throughout.

In the case of `CCCCC(CC)CN1CN(CC(CC)CCCC)CC(C)(N)C1` (stereo unspecified), the Potency entry in assay [1], in assay [2] and in assay [3] was “inactive” in each case.

For the compound `C[C@]12CC[C@@H]3c4ccc(OC(=O)N(CCCl)CCCl)cc4CC[C@H]3[C@@H]1CC[C@@H]2OP(=O)(O)O`, the Potency entry in assay [1], in assay [2] and in assay [3] was “inactive” in each case.

Consider `N#CSCC(=O)O`, for which the Potency result in assay [1], in assay [2] and in assay [3] was “inactive” in each case.

As for `CC(C)NC(C)C`, the Potency result in assay [1], in assay [2] and in assay [3] was “inactive” each time.

For the compound `c1ccc2c(c1)CCCC2C1=NCCN1` (stereo unspecified), the Potency result in assay [1], in assay [2] and in assay [3] was “inactive” each time.

In the case of `Cc1c(C(=O)O)c(O)cc2c1C(=O)c1c(O)c([C@@H]3O[C@H](CO)[C@@H](O)[C@H](O)[C@H]3O)c(O)c(O)c1C2=O`, the Potency entry in assay [1], in assay [2] and in assay [3] was “inactive” each time.

Turning to `CC(N=C(NC#N)Nc1ccncc1)C(C)(C)C` (stereo unspecified), the Potency entry in assay [1], in assay [2] and in assay [3] was “inactive” throughout.

As for `Cc1nc2ccc(CN(C)c3ccc(C(=O)N[C@@H](CCC(=O)O)C(=O)O)s3)cc2c(=O)[nH]1`, the Potency entry in assay [1], in assay [2] and in assay [3] was “inactive” in each case.

As for `CC(CCc1ccc(O)cc1)NCCc1ccc(O)c(O)c1` (stereo unspecified), the Potency entry in assay [1], in assay [2] and in assay [3] was “inactive” each time.

As to `C[C@H]1O[C@@H](n2cc(F)c(=O)[nH]c2=O)[C@H](O)[C@@H]1O`, the Potency entry in assay [1], in assay [2] and in assay [3] was “inactive” each time.

Take `C[N+](C)(C)CCCCCC[N+](C)(C)C`: the Potency entry in assay [1], in assay [2] and in assay [3] was “inactive” each time.

As for `O=c1c(-c2ccc(O)cc2)coc2cc(O)cc(O)c12`, the Potency result in assay [1], in assay [2] and in assay [3] was “inactive” in each case.

For the compound `CCCCCCCCCCOc1cc2c(=O)c(C(=O)OCC)c[nH]c2cc1OCC`, the outcome in assay [1] and in assay [2] was “inactive [at 5.34 µM]” throughout. The activity change, negative = cytotoxicity in assay [3] is 1.57% [at 5.34 µM].

Regarding `COc1ccc(C(=O)c2ccccc2O)c(O)c1`, the Potency result in assay [1], in assay [2] and in assay [3] was “inactive” throughout.

`CC(=O)Oc1cc(C(C)C)c(OCCN(C)C)cc1C`: the Potency entry in assay [1], in assay [2] and in assay [3] was “inactive” each time.

For the compound `O=C(CCBr)N1CCN(C(=O)CCBr)CC1`, the Potency result in assay [1], in assay [2] and in assay [3] was “inactive” each time.

As for `O=C(NCCO[N+](=O)[O-])c1cccnc1`, the Potency entry in assay [1], in assay [2] and in assay [3] was “inactive” throughout.

In the case of `NC(CS)C(=O)O` (stereo unspecified), the Potency entry in assay [1], in assay [2] and in assay [3] was “inactive” throughout.

As for `CN1[C@@H]2CC[C@H]1CC(OC(c1ccccc1)c1ccccc1)C2` (stereo partly specified), in assay [4], the Potency entry was “inactive”.

For the compound `CN(C)CCOc1ccc(/C(=C(/CCCl)c2ccccc2)c2ccccc2)cc1`, the Potency result in assay [1] and in assay [3] was “inactive” in each case.

For `COc1ccc(-c2ccc3cc(C(=O)O)ccc3c2)cc1C12CC3CC(CC(C3)C1)C2`, the Potency entry in assay [1] and in assay [3] was “inactive” in each case.

Regarding `COc1cc(C)nc(-n2nc(C)cc2OC)n1`, the Potency result in assay [1] and in assay [3] was “inactive” throughout.

For the compound `CCOC(=O)CC(SP(=S)(OC)OC)C(=O)OCC` (stereo unspecified), the Potency result in assay [1], in assay [2] and in assay [3] was “inactive” in each case. Also, in assay [5], the Potency is 100 µM (active).

On to `CN(C)c1ccc2nc3ccc(=[N+](C)C)cc-3sc2c1`, for which the Potency in assay [2] was 7.08 µM (active).

As for `CC(=O)N1CCN(c2ccc(OC[C@H]3CO[C@](Cn4ccnc4)(c4ccc(Cl)cc4Cl)O3)cc2)CC1`, in assay [2], the Potency was 7.94 µM (active).

On to `C[N+]1(CCF)[C@@H]2CC[C@H]1CC(OC(=O)C(O)(c1ccccc1)c1ccccc1)C2` (stereo partly specified), for which the Potency entry in assay [1], in assay [2] and in assay [3] was “inactive” each time. Also, the compound was classed as inactive in assay [6].

On to `O=c1[nH]c(=O)n([C@H]2C[C@H](O)[C@@H](CO)O2)cc1Br`, for which the Potency result in assay [1] and in assay [3] was “inactive” each time.

For `CCN(CC)C(C)CN1c2ccccc2Sc2ccccc21` (stereo unspecified), the Potency entry in assay [1] and in assay [3] was “inactive” throughout.

For `CCOc1ccc2nc3cc(N)ccc3c(N)c2c1`, the Potency result in assay [1] and in assay [3] was “inactive” throughout.

Consider `Nc1ncn([C@H]2C[C@H](O)[C@@H](CO)O2)c(=O)n1`, for which the Potency result in assay [1] and in assay [3] was “inactive” each time.

`CC(=O)O[C@]1(C(C)=O)CC[C@H]2[C@@H]3C[C@H](C)C4=CC(=O)CC[C@]4(C)[C@H]3CC[C@@]21C`: the Potency result in assay [1] and in assay [3] was “inactive” each time.

As for `Cc1cc(C(C#N)c2ccc(Cl)cc2)c(Cl)cc1NC(=O)c1cc(I)cc(I)c1O` (stereo unspecified), the Potency in assay [2] is 20 µM (active).

With `C[n+]1c2cc(N)ccc2cc2ccc(N)cc21` (tested in a mixture with another compound), the Potency in assay [2] is 7.94 µM (active).

Take `C#CCC(Cc1cnc2nc(N)nc(N)c2n1)c1ccc(C(=O)N[C@@H](CCC(=O)O)C(=O)O)cc1` (stereo partly specified): the Potency result in assay [2] was “inactive”.

Take `COc1cc(C)c(Cc2cnc(N)nc2N)cc1OC`: the Potency entry in assay [1] and in assay [3] was “inactive” each time.

In the case of `CC(=O)OCC(=O)[C@H]1CC[C@H]2[C@@H]3CCC4=CC(=O)CC[C@]4(C)[C@H]3CC[C@]12C`, the Potency result in assay [1] and in assay [3] was “inactive” each time.

Turning to `CNCCCC12CCC(c3ccccc31)c1ccccc12`, the Potency result in assay [1], in assay [3] and in assay [4] was “inactive” in each case.

On to `CC(=O)S[C@@H]1CC2=CC(=O)CC[C@]2(C)[C@H]2CC[C@@]3(C)[C@@H](CC[C@@]34CCC(=O)O4)[C@H]12`, for which the Potency entry in assay [2] and in assay [3] was “inactive” in each case.

(Values after PubChem BioAssay (NCATS).)
